Assay outcomes as filed in PubChem.
PD-1 reversal – activators reversing PD-1 mediated T-cell inhibition | primary human CD4 T cells, PD-L1 beads, CellTiter-Glo 96 h | activation, % (concentration not given with the values) | 29,000 tested, under 10 active | AID 2316; call rule not given here;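 note: 0% = median vehicle wells and 100% = positive control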
MITF inhib – MITF inhibition; inhibition, % (no concentration beside the values); 37,000 tested, 0.28% active; TRPM1 promoter luciferase, luminescence, 24 h; in the data active = inhibition above about 85%;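 note: human melanocyte line stably carrying TRPM1 promoter luciferase reporter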
Hedgehog inh – Sonic Hedgehog pathway inhibition. Shh-LIGHT2 Gli-luciferase reporter, 30 h. inhibition, % (no concentration beside the values). 22,000 tested, 2.1% active. AID 2313;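 active = mean inhibition across valid replicates above about 65%, limit read from the data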;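 note: pathway switched on by Shh-conditioned medium diluted 1 in 25 in low serum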
NOMO-1 viab – STK33 inhibitor candidate reducing NOMO-1 cell viability | NOMO-1 AML viability, CellTiter-Glo luminescence, 72 h | inhibition, % (concentration not given with the values) | 37,000 tested, 7.5% active | AID 2330; in the data active = inhibition above about 80%
Active calls of the source: *; nt = no result shown. In the library only some 8.1% were active in any assay of this set; here they are far more common.

SMILES	PD-1 reversal	MITF inhib	Hedgehog inh	NOMO-1 viab
Cc1noc(C)c1S(=O)(=O)Nc1cccc2c1O[C@H](CN(C)Cc1ccc(C(=O)Nc3ccccc3N)cc1)[C@H](C)CN([C@H](C)CO)C2=O	0	11	nt	118*
C[C@@H]1CCCCO[C@@H](CN(C)C(=O)Nc2ccc(C(F)(F)F)cc2)[C@@H](C)CN([C@H](C)CO)C(=O)c2cc(NS(=O)(=O)c3ccc(F)cc3)ccc2O1	-8	40	98*	110*
COc1ccc(NC(=O)CN(C)S(=O)(=O)c2ccc(F)cc2)cc1OC	2	-13	nt	-27
C/C=C/C/C=C/CCC(=O)[C@H]1O[C@H]1C(N)=O	nt	101*	78*	114*
C[C@@H]1CN([C@H](C)CO)C(=O)c2cc(NS(=O)(=O)c3ccc(Cl)cc3)ccc2O[C@@H]1CN(C)Cc1ccc(Cl)c(Cl)c1	nt	50	42	90*
C[C@@H]1CN([C@@H](C)CO)C(=O)c2cccc(NC(=O)c3ccncc3)c2O[C@@H]1CN(C)Cc1ccc(C(=O)Nc2ccccc2N)cc1	-1	0	nt	128*
C/C=C/C1=C(Cl)C(=O)[C@@H](O)[C@@]1(O)C(=O)OC	-9	23	48	108*
C=C1C(=O)O[C@H]2C3=C(C)CCC[C@]3(C)C(=O)C[C@@H]12	-35	78	76*	121*
Cc1ccc(N(CC(=O)Nc2cc(Cl)ccc2Cl)S(C)(=O)=O)cc1C	-1	13	nt	4
CC(=O)O[C@@H]1CC2C(C)(C)CCC[C@]2(C)C2CC[C@]3(C)C(=CC(=O)O[C@H]3c3ccoc3)[C@@]21C (stereo not given in full)	nt	43	-4	99*
CSCCC(Nc1ncnc2sc3c(c12)CCCC3)C(=O)O (stereo not given)	nt	-12	nt	-5
C=C(C)C(=O)O[C@H]1[C@H]2C(=C)C(=O)O[C@@H]2C[C@@H](C)/C=C/C(=O)[C@](C)(O)[C@@H]1OC(C)=O	-14	90*	-10	118*
CC(C)OC(=O)CSc1nc2c(c(-c3ccccc3)c1C#N)CCC2	-1	-59	nt	14
COC(=O)c1cc(Cc2ccccc2)sc1NC(=O)c1cc(-c2cccnc2)nc2ccccc12	nt	-5	nt	9
Cc1cc(C)c(C#N)c(SCC(O)CS(=O)(=O)c2ccc(C(C)(C)C)cc2)n1 (stereo not given)	0	5	nt	24
COc1ccc(S(=O)(=O)Nc2cccc3c2O[C@@H](CN(C)Cc2ccc(C(=O)Nc4ccccc4N)cc2)[C@H](C)CN([C@H](C)CO)C3=O)cc1	-2	-2	nt	72
C[C@@H]1CN([C@@H](C)CO)C(=O)c2cccc(NC(=O)CCCCCC(=O)Nc3ccccc3N)c2O[C@H]1CN(C)Cc1ccc(Oc2ccccc2)cc1	-4	64	nt	141*
COc1cc(-c2nnc(SCC(=O)c3cccc([N+](=O)[O-])c3)n2-c2ccccc2)cc(OC)c1OC	-3	9	nt	57
COc1cc(CC2COC(=O)C2(O)Cc2ccc(O)c(OC)c2)ccc1O (stereo not given)	-1	91*	-28	54
Cc1noc(C)c1S(=O)(=O)Nc1cccc2c1O[C@H](CN(C)Cc1ccc(C(=O)O)cc1)[C@@H](C)CN([C@H](C)CO)C2=O	1	0	-20	-6
COc1ccc(S(=O)(=O)N(C)CC(=O)Nc2ccccc2)cc1Cl	1	4	nt	8
C=C(CO)C(=O)O[C@H]1C[C@@]23O[C@@H]2CC/C(=C/[C@H]2OC(=O)C(=C)[C@H]12)CO[C@@H]3O	-1	-11	-28	103*
C[C@H](CO)N1C[C@H](C)[C@@H](CN(C)Cc2ccc(-c3ccccc3)cc2)Oc2ccc(NC(=O)Nc3ccc4c(c3)OCO4)cc2C1=O	0	-7	-7	120*
Cc1ccc2cccc(S(=O)(=O)N3CCC(C(=O)O)CC3)c2n1	3	-3	nt	-3
